Measurements reported in publication PMC7862700, “An all-to-all approach to the identification of sequence-specific readers for epigenetic DNA modifications on cytosine”.

Assays:
Assay in all cases: DAPPL (digital affinity profiling via proximity ligation, sequencing); 10 mM Tris-HCl pH 7.5, 50 mM NaCl, 1 mM DTT, 4% glycerol, room temperature, 30 min; GST-TFs on glutathione beads, 16-mer random dsDNA library, 0.1% formaldehyde crosslink after washing; high values mean tight binding
FEV = target: T1, FEV (Homo sapiens, UniProt Q99581 1-238); settings: protein: recombinant; tags: N-terminal GST; dsDNA, one strand shown
T1 sequence: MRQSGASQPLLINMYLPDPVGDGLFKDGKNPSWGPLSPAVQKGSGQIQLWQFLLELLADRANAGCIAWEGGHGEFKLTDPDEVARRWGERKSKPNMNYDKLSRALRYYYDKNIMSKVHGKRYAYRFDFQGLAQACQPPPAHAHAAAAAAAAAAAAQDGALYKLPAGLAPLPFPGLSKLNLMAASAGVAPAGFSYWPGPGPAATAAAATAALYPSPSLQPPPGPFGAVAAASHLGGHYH
Procedure, shortened: (§1)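 Binding signal is given per hexamer as its read frequency for a factor divided by its frequency in the tag-only sample. GST-fused human transcription factors were expressed in yeast, captured on glutathione beads, barcoded with DNA and pooled with that sample, then incubated with 200 nmole of a 16-mer random double-stranded DNA library in Tris/NaCl/DTT/glycerol buffer for 30 min at room temperature. The pools were then washed, crosslinked, proximity-ligated, amplified by PCR and sequenced on an Illumina NextSeq500.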

ETV5 = ETV5 (Homo sapiens, UniProt P41161 1-510); settings: protein: recombinant; tags: N-terminal GST; dsDNA, one strand shown
Sequence of ETV5 (P41161 whole entry): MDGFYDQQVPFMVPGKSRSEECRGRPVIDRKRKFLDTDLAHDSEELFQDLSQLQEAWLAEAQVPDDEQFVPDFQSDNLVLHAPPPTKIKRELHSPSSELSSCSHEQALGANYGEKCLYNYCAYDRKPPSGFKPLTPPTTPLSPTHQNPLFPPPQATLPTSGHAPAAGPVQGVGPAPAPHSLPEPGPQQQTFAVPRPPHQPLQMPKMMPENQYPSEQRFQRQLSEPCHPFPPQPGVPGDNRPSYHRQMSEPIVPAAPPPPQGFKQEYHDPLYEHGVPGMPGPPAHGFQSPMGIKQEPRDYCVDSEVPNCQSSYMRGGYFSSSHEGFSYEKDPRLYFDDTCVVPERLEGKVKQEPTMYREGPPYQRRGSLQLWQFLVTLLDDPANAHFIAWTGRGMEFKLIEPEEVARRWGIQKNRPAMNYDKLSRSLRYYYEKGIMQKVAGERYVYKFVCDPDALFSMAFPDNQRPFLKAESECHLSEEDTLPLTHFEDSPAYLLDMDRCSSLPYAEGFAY
Procedure, shortened: as §1

HSF1 = HSF1 (Homo sapiens, UniProt Q00613 1-529); settings: protein: recombinant; tags: N-terminal GST; chain copies: 3; dsDNA, one strand shown
Sequence of HSF1 (Q00613 whole entry): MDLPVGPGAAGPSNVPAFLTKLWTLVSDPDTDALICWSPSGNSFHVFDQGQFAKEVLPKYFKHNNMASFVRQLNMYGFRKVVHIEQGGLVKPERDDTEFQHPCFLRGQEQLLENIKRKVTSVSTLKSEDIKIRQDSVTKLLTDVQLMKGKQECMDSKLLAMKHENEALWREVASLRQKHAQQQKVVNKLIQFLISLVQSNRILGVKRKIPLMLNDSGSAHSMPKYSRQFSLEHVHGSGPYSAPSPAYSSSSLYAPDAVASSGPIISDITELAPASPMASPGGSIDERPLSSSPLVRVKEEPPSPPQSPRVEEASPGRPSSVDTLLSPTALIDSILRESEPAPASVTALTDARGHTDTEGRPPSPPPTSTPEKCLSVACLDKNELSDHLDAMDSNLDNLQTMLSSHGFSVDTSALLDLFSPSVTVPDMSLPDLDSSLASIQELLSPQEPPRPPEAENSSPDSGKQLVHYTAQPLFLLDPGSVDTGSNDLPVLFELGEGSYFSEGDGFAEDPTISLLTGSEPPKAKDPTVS
Procedure, shortened: as §1

SPIC = target: T2, SPIC (Homo sapiens, UniProt Q8N5J4 1-248); settings: protein: recombinant; tags: N-terminal GST; dsDNA, one strand shown
T2 sequence: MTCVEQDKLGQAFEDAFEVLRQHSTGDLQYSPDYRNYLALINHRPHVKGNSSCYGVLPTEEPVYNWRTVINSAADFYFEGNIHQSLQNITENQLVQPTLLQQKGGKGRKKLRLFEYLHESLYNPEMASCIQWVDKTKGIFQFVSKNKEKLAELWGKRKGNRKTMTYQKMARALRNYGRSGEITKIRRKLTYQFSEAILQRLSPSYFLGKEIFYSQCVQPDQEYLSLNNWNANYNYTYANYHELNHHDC
Procedure, shortened: as §1

ELF4 = ELF4 (Homo sapiens, UniProt Q99607 1-663); settings: protein: recombinant; tags: N-terminal GST; dsDNA, one strand shown
Sequence of ELF4 (Q99607 whole entry): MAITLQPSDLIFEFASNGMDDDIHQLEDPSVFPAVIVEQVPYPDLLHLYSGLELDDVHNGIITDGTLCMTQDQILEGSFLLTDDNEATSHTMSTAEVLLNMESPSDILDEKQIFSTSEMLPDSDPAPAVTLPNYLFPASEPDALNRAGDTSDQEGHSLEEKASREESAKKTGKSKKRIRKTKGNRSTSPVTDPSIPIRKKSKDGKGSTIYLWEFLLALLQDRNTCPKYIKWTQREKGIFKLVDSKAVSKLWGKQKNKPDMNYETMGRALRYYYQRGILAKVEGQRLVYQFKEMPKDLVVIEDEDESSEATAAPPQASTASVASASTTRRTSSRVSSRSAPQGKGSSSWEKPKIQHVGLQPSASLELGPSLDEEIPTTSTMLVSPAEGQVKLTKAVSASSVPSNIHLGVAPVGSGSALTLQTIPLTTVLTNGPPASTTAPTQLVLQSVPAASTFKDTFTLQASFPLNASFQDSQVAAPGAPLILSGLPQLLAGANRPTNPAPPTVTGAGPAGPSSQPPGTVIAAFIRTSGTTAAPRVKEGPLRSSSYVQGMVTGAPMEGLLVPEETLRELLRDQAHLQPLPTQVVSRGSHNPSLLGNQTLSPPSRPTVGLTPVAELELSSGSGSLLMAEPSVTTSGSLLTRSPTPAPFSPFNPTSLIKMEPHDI
Procedure, shortened: as §1

ELK4 = target: T3, ELK4 (Homo sapiens, UniProt P28324-2 1-405); settings: protein: recombinant; tags: N-terminal GST; dsDNA, one strand shown
T3 sequence: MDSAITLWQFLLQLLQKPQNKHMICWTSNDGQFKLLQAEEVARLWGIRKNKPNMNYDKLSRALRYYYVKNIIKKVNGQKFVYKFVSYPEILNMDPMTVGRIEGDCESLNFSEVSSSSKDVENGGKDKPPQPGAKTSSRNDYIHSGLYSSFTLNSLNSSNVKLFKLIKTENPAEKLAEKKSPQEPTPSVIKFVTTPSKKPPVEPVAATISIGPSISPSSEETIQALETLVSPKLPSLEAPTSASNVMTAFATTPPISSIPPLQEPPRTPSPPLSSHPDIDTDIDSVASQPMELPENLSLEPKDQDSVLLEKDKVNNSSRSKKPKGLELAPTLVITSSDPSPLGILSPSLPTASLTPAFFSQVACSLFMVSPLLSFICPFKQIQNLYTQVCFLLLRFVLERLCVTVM
Procedure, shortened: as §1

ETV2 = target: T4, ETV2 (Homo sapiens, UniProt O00321 1-342); settings: protein: recombinant; tags: N-terminal GST; dsDNA, one strand shown
T4 sequence: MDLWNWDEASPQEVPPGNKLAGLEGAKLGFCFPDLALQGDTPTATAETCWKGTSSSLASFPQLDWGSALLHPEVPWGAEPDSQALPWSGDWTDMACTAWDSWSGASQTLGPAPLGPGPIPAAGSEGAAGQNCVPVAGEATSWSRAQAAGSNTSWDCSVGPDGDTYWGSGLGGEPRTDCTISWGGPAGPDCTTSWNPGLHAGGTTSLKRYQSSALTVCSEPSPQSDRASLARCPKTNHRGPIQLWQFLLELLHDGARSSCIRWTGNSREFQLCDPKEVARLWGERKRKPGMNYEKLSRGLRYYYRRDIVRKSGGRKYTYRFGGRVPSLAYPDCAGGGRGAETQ
Procedure, shortened: as §1

ELF3 = target: T5, ELF3 (Homo sapiens, UniProt P78545 1-371); settings: protein: recombinant; tags: N-terminal GST; dsDNA, one strand shown
T5 sequence: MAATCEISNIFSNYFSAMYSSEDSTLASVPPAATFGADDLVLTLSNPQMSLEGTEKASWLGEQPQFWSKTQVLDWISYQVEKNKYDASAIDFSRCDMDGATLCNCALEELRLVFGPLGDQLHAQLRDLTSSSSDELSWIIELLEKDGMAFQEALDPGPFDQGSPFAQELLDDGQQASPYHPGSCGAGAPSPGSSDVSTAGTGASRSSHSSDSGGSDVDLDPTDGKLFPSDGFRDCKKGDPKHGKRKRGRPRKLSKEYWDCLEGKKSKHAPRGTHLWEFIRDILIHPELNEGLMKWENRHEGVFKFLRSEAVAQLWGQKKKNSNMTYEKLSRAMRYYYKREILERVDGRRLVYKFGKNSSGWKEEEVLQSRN
Procedure, shortened: as §1

CRX = CRX (Homo sapiens, UniProt O43186 1-299); settings: protein: recombinant; tags: N-terminal GST; dsDNA, one strand shown
Sequence of CRX (O43186 whole entry): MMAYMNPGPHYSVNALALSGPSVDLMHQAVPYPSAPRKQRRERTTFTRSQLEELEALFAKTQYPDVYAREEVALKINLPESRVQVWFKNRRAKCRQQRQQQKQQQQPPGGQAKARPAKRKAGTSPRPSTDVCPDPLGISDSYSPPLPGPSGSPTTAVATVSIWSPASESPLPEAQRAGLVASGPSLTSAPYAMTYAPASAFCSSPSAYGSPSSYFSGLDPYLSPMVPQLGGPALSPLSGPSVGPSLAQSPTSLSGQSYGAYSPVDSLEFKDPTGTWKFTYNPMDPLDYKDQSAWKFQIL
Procedure, shortened: as §1

ETV1 = ETV1 (Homo sapiens, UniProt P50549 1-477); settings: protein: recombinant; tags: N-terminal GST; dsDNA, one strand shown
Sequence of ETV1 (P50549 whole entry): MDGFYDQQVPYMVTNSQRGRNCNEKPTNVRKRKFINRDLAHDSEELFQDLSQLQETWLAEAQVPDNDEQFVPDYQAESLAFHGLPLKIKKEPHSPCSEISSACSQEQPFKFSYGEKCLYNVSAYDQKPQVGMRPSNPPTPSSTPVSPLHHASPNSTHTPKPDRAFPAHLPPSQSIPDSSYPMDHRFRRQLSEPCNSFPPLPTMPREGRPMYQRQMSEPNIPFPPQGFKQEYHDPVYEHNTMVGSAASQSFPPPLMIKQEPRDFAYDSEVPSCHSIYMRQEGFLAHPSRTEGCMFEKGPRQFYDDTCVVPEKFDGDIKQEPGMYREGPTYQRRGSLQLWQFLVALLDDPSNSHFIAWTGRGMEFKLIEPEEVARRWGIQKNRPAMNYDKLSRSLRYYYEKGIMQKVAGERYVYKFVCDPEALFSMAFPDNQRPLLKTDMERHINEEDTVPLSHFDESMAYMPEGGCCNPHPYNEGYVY
Procedure, shortened: as §1

ERF = target: T6, ERF (Homo sapiens, UniProt P50548 1-548); settings: protein: recombinant; tags: N-terminal GST; dsDNA, one strand shown
T6 sequence: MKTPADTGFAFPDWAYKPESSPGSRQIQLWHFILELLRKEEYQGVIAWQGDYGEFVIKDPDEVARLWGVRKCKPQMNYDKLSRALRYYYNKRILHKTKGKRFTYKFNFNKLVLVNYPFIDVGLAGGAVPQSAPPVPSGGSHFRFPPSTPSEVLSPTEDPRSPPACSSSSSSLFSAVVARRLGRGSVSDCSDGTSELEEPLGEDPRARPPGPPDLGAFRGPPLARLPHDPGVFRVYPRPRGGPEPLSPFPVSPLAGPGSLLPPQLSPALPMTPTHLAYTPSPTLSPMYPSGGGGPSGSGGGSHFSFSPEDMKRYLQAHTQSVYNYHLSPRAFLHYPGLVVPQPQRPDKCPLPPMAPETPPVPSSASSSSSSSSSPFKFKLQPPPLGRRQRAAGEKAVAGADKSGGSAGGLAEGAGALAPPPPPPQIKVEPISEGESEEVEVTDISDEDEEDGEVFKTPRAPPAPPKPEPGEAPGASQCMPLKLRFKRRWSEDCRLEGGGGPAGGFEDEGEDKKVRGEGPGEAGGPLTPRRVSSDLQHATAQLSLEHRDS
Procedure, shortened: as §1

ETV3L = target: T7, ETV3L (Homo sapiens, UniProt Q6ZN32 1-361); settings: protein: recombinant; tags: N-terminal GST; dsDNA, one strand shown
T7 sequence: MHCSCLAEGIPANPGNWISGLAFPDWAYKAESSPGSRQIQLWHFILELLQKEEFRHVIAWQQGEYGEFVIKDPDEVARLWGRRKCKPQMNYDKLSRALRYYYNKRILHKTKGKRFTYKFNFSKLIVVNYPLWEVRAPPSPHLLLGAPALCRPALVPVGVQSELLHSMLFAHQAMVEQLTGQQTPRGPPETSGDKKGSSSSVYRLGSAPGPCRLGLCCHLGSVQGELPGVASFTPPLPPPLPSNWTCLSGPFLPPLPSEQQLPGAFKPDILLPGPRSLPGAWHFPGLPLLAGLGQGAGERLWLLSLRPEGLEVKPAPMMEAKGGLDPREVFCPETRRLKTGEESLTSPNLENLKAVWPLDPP
Procedure, shortened: as §1

ETS2 = target: T8, ETS2 (Homo sapiens, UniProt P15036 1-469); settings: protein: recombinant; tags: N-terminal GST; dsDNA, one strand shown
T8 sequence: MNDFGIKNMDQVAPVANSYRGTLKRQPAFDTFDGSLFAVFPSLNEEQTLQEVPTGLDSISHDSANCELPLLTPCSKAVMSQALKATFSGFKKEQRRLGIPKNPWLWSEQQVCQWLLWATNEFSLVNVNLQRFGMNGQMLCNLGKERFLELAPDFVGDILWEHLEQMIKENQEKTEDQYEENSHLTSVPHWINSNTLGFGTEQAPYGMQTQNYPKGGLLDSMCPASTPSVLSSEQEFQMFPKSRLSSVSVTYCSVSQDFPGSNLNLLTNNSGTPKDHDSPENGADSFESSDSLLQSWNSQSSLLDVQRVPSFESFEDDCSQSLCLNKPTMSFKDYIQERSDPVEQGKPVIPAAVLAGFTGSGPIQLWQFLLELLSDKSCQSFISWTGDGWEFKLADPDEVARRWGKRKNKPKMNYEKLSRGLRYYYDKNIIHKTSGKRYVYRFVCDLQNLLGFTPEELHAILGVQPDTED
Procedure, shortened: as §1

SPDEF = target: T9, SPDEF (Homo sapiens, UniProt O95238 1-335); settings: protein: recombinant; tags: N-terminal GST; dsDNA, one strand shown
T9 sequence: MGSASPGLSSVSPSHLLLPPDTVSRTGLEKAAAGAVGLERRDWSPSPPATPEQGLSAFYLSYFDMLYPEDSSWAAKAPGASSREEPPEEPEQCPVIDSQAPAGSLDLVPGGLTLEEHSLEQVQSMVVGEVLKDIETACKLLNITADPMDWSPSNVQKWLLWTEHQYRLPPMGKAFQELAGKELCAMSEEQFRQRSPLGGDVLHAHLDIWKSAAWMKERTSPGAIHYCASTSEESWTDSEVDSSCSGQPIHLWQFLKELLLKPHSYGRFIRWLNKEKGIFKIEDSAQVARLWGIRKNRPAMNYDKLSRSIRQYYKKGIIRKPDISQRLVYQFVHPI
Procedure, shortened: as §1

ETV7 = target: T10, ETV7 (Homo sapiens, UniProt Q9Y603 1-341); settings: protein: recombinant; tags: N-terminal GST; dsDNA, one strand shown
T10 sequence: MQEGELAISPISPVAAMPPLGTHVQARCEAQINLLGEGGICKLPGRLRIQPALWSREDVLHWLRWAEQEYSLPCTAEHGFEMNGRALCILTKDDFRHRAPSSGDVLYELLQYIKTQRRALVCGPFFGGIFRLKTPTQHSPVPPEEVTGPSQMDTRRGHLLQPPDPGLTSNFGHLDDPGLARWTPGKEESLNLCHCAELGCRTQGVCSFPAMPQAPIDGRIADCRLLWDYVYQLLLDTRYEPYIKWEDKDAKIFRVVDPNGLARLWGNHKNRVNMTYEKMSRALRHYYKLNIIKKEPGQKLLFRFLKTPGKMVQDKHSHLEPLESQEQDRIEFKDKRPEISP
Procedure, shortened: as §1

ELF5 = target: T11, ELF5 (Homo sapiens, UniProt Q9UKW6-2 1-255); settings: protein: recombinant; tags: N-terminal GST; dsDNA, one strand shown
T11 sequence: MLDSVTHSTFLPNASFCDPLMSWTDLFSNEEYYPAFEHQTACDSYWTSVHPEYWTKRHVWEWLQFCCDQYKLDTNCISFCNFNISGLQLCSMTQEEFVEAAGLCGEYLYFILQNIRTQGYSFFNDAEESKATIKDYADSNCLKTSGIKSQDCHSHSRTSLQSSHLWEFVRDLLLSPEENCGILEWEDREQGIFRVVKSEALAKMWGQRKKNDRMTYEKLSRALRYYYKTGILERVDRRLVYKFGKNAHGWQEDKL
Procedure, shortened: as §1

ETV3 = target: T12, ETV3 (Homo sapiens, UniProt P41162-2 1-143); settings: protein: recombinant; tags: N-terminal GST; dsDNA, one strand shown
T12 sequence: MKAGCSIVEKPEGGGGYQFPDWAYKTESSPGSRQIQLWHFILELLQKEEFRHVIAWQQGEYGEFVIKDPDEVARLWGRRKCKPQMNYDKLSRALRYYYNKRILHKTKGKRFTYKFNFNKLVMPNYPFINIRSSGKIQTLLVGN
Procedure, shortened: as §1

ETV6 = ETV6 (Homo sapiens, UniProt P41212 1-452); settings: protein: recombinant; tags: N-terminal GST; dsDNA, one strand shown
Sequence of ETV6 (P41212 whole entry): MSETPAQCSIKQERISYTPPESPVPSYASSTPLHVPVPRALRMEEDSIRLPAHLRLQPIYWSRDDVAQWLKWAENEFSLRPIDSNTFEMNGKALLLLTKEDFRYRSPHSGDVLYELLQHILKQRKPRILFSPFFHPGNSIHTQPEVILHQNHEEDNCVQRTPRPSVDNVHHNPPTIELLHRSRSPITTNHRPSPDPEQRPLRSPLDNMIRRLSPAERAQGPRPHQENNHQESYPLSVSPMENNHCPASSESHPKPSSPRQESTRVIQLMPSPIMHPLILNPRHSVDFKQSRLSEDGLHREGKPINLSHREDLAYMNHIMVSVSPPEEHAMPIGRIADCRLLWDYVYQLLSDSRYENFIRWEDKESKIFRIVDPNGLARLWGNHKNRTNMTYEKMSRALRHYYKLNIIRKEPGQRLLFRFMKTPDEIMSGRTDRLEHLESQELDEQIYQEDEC
Procedure, shortened: as §1

TACTTT
binding signal (FEV): 1.33 fold enrichment (6-mer frequency, TF over GST control)
binding signal (ETV5): 1.38 fold enrichment (6-mer frequency, TF over GST control)
binding signal (HSF1): 1.44 fold enrichment (6-mer frequency, TF over GST control)
binding signal (SPIC): 1.26 fold enrichment (6-mer frequency, TF over GST control)
binding signal (ELF4): 1.43 fold enrichment (6-mer frequency, TF over GST control)
binding signal (ELK4): 1.4 fold enrichment (6-mer frequency, TF over GST control)
binding signal (ETV2): 1.33 fold enrichment (6-mer frequency, TF over GST control)
binding signal (ELF3): 1.73 fold enrichment (6-mer frequency, TF over GST control)
binding signal (CRX): 1.71 fold enrichment (6-mer frequency, TF over GST control)
binding signal (ETV1): 1.39 fold enrichment (6-mer frequency, TF over GST control)
binding signal (ERF): 1.39 fold enrichment (6-mer frequency, TF over GST control)
binding signal (ETV3L): 1.35 fold enrichment (6-mer frequency, TF over GST control)
binding signal (ETS2): 1.32 fold enrichment (6-mer frequency, TF over GST control)
binding signal (SPDEF): 1.35 fold enrichment (6-mer frequency, TF over GST control)
binding signal (ETV7): 1.36 fold enrichment (6-mer frequency, TF over GST control)
binding signal (ELF5): 1.34 fold enrichment (6-mer frequency, TF over GST control)
binding signal (ETV3): 1.34 fold enrichment (6-mer frequency, TF over GST control)
binding signal (ETV6): 1.37 fold enrichment (6-mer frequency, TF over GST control)
